A selection: hits, their analogues and other compounds. The true share with any hit is near 0.9%.
CDC25B CDK2 inh – primary biochemical HTRF screen for blockers of M-phase inducer phosphatase 2 binding to CDK2/cyclin A. P30305+P24941. HTRF CDC25B-CDK2/CyclinA binding, anti-His/anti-Flag; active compounds read high. z-score (no concentration beside the values). 0.72% of 94,000 active; in the data active = z-score above about 3.2
TAR Tat displ – TAR RNA-Tat peptide displacers, HIV-1, primary screen, biochemical, FRET, FAM/TAMRA-labeled Tat; HIV-1 TAR RNA, Tat peptide displacement FRET; active compounds read high; z-score (no concentration beside the values); 0.6% of 100,000 active; AID 1259389, 2018; active = z-score of 3 or more in at least 2 runs
Active calls of the source: *; / = no result given.

SMILES	CDC25B CDK2 inh	TAR Tat displ
CNC(=O)C(C)n1sc2ccccc2c1=O (centres undefined)	-2.1	1.8
CCOC(=O)c1nc2ccccc2n(C(C)=O)c1=O	19*	0.02
COc1cc(CNC(=O)c2sc3nc(-c4ccncc4)ccc3c2N)cc(OC)c1	-1.5	1.2
O=S(=O)(NC1CCCCC1Nc1ccc(F)cc1)c1ccccc1 (centres undefined)	8.6*	2.9
CCOc1cc(C(=O)Nc2ccc3oc(-c4cccc5c(Br)cccc45)nc3c2)cc(OCC)c1OCC	-3.1	/
CCC(C)NC(=O)C1=CC(c2ccc(F)cc2)=NS(=O)(=O)N1C (centres undefined)	-2.2	3.8*
COc1ccc(-c2cc(=O)n(-c3nc4ccccc4s3)[nH]2)cc1OC	/	1.5
CCOc1ccc(Nc2cc(N3CCC(=O)CC3)c3noc4c3c2C(=O)c2ccccc2-4)cc1	-1.5	-0.63
O=C(Cn1ncc2c([nH]c3ccccc32)c1=O)N1CCN(c2ccc(Cl)cc2)CC1	/	1.1
CN1C(=O)c2ccccc2C(C(=O)NCC2COc3ccccc3O2)C1c1c[nH]c2ccccc12 (centres undefined)	-2.6	/
CC1(C)OC(=O)C(=CNc2ccc(F)c(Cl)c2)C(=O)O1	-1.6	/
CCOC(=O)C1CCCN1c1ncc(Cl)cc1[N+](=O)[O-] (centres undefined)	14*	-9.8
CC(=O)Oc1cc2c(C(=O)NCC3CCCO3)c(C)oc2c2ccccc12 (centres undefined)	2.3	1.3
O=S(=O)(c1ccc(-c2cc(C(F)(F)F)on2)s1)N1CC=C(c2ccccc2)CC1	/	0.44
O=C(O)CSc1cccc2cccc(C(=O)O)c12	0.74	1.1
Cc1ccc(C2CC(=O)N3CN(c4ccc(N(C)C)cc4)CSC3=C2C#N)cc1 (centres undefined)	6.7*	-1.1
CC1=C(c2ccc(C(C)C)cc2)S(=O)(=O)N=C1N1CCOCC1	-1.7	-1.2
O=C(O)CNC(=O)CCCCC(=O)NCC(=O)O	10*	/
COc1ccc(N2CSC3=C(C#N)C(c4cc(Br)ccc4OC)CC(=O)N3C2)cc1 (centres undefined)	5.4*	-0.71
CCN(CC)C(=O)CSc1nc2nc(C)cc(C)c2c(=O)[nH]1	0.19	/
CCOc1cc(C2CC(=O)N3CN(c4ccc(Br)cc4)CSC3=C2C#N)ccc1O (centres undefined)	3	27*
O=C1C2C3C=CC(C3)C2C(=O)N1c1cc(Cl)cc(Cl)c1 (centres undefined)	0.15	/
CCCN1CCN(c2cc(NCCO)c3c4c(onc24)-c2ccccc2C3=O)CC1	-3.6	2.9
CCC(CN1CCOCC1)NC(=O)C1CCN(c2ncnc3c2nc2n3CCCCC2)CC1 (centres undefined)	/	-0.71
Nc1nc(NCC(=O)O)nc(N2CCCCC2)c1[N+](=O)[O-]	/	0.94
SMILES	CDC25B CDK2 inh	TAR Tat displ
CC(C)(C)C1(O)C(=O)Nc2ccccc21 (centres undefined)	0.98	0.95
COc1cc(CNc2ccc3[nH]c(=O)[nH]c3c2)cc(Br)c1OCc1ccc(F)cc1	7.2*	-2.9
COc1ccccc1/C=C/c1nc(C#N)c(N2CCCCC2)o1	-1.5	-0.87
O=C(NCCCO)Nc1ccc2snnc2c1	6.5*	1.5
COc1ccc(CC(=O)N2N=C(c3ccc(F)cc3)CC2(O)C(F)(F)F)cc1OC (centres undefined)	-2.9	/
O=C(c1cccs1)N1CCN(CCOc2ccccc2)CC1	4.3	/
COc1ccc(Cl)cc1-n1nnc(-c2nc(-c3ccc(F)cc3)no2)c1N	/	0.63
CC(C)Cn1cc(NC(=O)N2CCC(c3ccccc3)C2)c2ccccc2c1=O (centres undefined)	/	2.2

High-throughput results: PubChem, Center for Chemical Genomics, University of Michigan
